# For some assays here: Potency and affinity values are given separately.
# Legend:
# Set-up in all cases: scale not given: direction of the effect not stated beside the values
# [1] = target: Protein translocase subunit SecA (Escherichia coli (strain K12)) (UniProt P10408); test: Assay to Identify E. coli SecA ATPase Inhibitors; assay type: functional; settings: 30 µM
# [2] = target: T1, Ubiquitin-activating enzyme e1, putative (Leishmania donovani (strain BPK282A1)) (UniProt E9BSI1); test: Leishmania donovani Ubiquitin Activating Enzyme (LdE1); assay type: functional; settings: 30 µM
# T1 sequence (whole entry): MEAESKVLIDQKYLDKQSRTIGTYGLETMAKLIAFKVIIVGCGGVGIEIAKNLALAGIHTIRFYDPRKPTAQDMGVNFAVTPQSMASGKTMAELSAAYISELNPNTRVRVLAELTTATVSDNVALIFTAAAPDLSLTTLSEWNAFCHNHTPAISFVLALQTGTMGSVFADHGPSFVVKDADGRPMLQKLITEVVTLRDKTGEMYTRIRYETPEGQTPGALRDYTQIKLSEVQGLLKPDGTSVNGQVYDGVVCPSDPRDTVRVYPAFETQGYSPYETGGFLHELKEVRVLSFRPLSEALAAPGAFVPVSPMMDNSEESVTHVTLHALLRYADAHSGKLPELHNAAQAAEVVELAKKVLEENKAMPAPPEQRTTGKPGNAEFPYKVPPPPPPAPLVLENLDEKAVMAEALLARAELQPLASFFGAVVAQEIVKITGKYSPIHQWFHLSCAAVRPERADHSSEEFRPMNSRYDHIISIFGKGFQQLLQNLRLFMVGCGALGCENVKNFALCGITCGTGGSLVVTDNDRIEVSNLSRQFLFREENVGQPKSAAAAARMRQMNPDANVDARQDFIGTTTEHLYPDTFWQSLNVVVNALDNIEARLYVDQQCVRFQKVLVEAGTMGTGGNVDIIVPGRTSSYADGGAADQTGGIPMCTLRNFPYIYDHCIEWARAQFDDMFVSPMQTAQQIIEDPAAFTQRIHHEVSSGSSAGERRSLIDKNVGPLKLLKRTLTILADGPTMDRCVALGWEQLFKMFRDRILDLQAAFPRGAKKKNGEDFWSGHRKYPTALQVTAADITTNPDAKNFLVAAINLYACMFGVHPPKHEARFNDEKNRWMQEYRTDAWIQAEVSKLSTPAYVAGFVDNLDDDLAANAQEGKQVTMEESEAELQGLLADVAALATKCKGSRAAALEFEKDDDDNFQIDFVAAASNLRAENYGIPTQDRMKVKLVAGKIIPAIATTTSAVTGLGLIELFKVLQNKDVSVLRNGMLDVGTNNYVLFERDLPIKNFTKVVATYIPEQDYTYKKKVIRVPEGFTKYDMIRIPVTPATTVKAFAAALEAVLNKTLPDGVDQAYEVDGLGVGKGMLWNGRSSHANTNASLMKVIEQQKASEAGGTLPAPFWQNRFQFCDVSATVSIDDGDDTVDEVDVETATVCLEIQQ
# [3] = target: AMP-activated protein kinase, AMPK (Homo sapiens) (UniProt P54646+O43741+P54619+Q9UGJ0+Q9Y478+Q13131+Q9UGI9); test: AMP-dependent Kinase enzyme assay. An in vitro enzyme assay that detects ADP turnover that is directly proportional to AMPK activity. This uses naive AMPK that is activated during the assay with MK-8722; assay type: functional; settings: 30 µM
# [4] = target: Sialic acid-binding Ig-like lectin 9 (Homo sapiens) (UniProt Q9Y336); test: Hs-Siglec9 ALPHAscreen SOP 20170721; settings: 10 µM
# [5] = system: Trypanosoma cruzi; test: Trypanosoma cruzi phosphomannomutase and mannose-1-phosphate guanylyltransferase assay; assay type: functional; settings: 10 µM
# [6] = target: T2, Arginase-2, mitochondrial (Homo sapiens) (UniProt P78540); test: in vitro enzyme assay to detect the production of urea directly proportional to the activity of Arginase II; assay type: functional; settings: 33.3 µM; also: in the data most compounds retested in dose-response had high values
# T2 sequence (whole entry): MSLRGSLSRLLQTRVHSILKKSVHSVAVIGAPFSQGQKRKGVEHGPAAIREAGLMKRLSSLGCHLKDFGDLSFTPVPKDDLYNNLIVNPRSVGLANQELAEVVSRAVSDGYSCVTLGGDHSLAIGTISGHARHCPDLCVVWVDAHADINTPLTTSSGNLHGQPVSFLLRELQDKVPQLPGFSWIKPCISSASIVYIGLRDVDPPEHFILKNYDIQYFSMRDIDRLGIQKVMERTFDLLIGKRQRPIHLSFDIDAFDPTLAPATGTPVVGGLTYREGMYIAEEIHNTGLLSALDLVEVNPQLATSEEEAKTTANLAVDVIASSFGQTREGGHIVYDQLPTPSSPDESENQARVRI
# [7] = target: T3, Proteasome subunit beta (Trypanosoma cruzi) (UniProt O96673); test: Trypanosoma cruzi proteasome chymotrypsin-like activity (TcProtChymo) assay.; also: in the data most compounds retested in dose-response had high values; assay type: functional; settings: 9.37 µM
# T3 sequence (whole entry): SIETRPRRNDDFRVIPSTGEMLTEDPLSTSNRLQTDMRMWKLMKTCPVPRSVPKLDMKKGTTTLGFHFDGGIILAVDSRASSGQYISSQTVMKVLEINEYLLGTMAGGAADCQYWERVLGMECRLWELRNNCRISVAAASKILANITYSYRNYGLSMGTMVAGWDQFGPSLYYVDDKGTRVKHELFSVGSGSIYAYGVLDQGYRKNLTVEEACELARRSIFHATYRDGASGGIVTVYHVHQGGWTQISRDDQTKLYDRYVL
# [8] = species: Homo sapiens; test: To identify inhibition of the IFN signalling (Jak-Stat) pathway via expression of an eGFP reporter gene under the control of an IFN-stimulated response element (ISRE) containing MxA promoter.; assay type: functional; settings: 30 µM
# [9] = target: T4, Tyrosyl-tRNA synthetase, putative (Trypanosoma cruzi (strain CL Brener)) (UniProt Q4DSP6); test: Trypanosoma cruzi tyrosyl tRNA synthetase (TcYRS) _High Tyrosine SOP; assay type: functional; settings: 30 µM; also: in the data most compounds retested in dose-response had high values
# T4 sequence (whole entry): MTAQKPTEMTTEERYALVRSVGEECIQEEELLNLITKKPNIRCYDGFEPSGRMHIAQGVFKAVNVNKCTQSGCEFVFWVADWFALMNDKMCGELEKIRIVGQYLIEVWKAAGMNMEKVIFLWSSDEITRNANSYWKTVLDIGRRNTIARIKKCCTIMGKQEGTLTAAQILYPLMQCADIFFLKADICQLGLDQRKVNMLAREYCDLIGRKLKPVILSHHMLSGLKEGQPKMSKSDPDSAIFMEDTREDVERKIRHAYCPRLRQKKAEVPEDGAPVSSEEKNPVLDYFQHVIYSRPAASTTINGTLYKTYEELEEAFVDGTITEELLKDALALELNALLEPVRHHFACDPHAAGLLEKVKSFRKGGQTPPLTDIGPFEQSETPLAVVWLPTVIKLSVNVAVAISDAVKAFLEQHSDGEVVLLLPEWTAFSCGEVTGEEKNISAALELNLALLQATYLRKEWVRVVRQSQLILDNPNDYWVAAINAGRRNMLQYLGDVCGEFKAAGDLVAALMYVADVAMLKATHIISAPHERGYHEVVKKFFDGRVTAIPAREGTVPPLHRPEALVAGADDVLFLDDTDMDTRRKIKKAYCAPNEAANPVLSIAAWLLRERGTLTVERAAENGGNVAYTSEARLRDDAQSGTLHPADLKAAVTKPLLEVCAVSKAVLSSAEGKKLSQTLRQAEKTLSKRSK
# [10] = target: T4, Tyrosyl-tRNA synthetase, putative (Trypanosoma cruzi (strain CL Brener)); test: Trypanosoma cruzi tyrosyl tRNA synthetase (TcYRS) SOP; assay type: functional; settings: 30 µM
# [11] = target: Chromo domain-containing protein 1 (Saccharomyces cerevisiae (strain ATCC 204508 / S288c) (Baker's yeast)) (UniProt P32657); test: ScCHD-1 Enzyme Inhibition Assay; assay type: functional; settings: 30 µM; also: in the data most compounds retested in dose-response had high values
# Sequence of Chromo domain-containing protein 1 (Saccharomyces cerevisiae (strain ATCC 204508 / S288c) (Baker's yeast)) (P32657 whole entry, the tested form may be a part): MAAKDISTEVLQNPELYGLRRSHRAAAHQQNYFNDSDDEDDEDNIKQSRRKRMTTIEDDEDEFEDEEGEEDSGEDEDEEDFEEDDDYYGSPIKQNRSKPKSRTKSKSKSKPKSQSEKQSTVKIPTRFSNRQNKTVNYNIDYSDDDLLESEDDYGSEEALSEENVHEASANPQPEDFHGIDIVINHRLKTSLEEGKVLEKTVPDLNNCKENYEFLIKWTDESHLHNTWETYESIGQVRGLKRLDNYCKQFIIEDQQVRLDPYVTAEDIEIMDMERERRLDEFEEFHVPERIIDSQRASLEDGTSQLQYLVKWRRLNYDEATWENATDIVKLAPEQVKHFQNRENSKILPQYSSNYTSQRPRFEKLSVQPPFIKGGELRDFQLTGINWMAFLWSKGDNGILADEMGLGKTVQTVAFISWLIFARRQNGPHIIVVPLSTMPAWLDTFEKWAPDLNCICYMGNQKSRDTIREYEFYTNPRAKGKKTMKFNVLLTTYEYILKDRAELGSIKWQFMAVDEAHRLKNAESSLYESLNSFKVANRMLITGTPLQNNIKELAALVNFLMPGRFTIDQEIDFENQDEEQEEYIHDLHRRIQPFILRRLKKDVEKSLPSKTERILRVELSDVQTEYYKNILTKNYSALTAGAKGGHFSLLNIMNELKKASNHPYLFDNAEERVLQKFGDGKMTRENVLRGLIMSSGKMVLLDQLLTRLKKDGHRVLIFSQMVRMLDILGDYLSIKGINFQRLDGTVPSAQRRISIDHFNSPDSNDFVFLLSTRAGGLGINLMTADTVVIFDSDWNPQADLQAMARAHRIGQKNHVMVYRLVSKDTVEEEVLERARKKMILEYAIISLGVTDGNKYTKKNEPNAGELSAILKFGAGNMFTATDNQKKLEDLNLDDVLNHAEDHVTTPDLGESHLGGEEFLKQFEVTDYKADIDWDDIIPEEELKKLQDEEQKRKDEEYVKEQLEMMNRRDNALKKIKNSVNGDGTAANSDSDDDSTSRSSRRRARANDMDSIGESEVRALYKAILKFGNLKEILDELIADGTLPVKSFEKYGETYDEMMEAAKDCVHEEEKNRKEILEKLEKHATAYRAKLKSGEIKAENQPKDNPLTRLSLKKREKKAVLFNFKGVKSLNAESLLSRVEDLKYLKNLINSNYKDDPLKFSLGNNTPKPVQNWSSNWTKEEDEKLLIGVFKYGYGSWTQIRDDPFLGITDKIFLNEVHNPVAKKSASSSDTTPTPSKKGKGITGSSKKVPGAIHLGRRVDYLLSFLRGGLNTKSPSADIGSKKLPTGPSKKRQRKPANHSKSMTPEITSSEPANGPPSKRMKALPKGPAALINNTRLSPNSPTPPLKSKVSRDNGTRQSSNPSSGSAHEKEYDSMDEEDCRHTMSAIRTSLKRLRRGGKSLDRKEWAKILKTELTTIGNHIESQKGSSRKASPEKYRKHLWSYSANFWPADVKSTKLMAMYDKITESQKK
# Sequence of Sialic acid-binding Ig-like lectin 9 (Homo sapiens) (Q9Y336 whole entry): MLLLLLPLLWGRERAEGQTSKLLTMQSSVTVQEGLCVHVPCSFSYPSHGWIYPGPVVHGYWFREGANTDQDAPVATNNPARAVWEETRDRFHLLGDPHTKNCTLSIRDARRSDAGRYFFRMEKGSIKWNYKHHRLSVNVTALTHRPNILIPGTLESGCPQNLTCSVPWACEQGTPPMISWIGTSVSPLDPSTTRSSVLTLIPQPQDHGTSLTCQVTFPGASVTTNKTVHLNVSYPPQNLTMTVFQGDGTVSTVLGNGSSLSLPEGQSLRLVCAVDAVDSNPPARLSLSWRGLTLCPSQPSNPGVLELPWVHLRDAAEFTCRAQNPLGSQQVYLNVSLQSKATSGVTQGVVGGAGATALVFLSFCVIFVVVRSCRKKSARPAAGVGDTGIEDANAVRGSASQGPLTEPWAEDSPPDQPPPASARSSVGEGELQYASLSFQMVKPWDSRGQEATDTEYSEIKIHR
# Sequence of Protein translocase subunit SecA (Escherichia coli (strain K12)) (P10408 whole entry): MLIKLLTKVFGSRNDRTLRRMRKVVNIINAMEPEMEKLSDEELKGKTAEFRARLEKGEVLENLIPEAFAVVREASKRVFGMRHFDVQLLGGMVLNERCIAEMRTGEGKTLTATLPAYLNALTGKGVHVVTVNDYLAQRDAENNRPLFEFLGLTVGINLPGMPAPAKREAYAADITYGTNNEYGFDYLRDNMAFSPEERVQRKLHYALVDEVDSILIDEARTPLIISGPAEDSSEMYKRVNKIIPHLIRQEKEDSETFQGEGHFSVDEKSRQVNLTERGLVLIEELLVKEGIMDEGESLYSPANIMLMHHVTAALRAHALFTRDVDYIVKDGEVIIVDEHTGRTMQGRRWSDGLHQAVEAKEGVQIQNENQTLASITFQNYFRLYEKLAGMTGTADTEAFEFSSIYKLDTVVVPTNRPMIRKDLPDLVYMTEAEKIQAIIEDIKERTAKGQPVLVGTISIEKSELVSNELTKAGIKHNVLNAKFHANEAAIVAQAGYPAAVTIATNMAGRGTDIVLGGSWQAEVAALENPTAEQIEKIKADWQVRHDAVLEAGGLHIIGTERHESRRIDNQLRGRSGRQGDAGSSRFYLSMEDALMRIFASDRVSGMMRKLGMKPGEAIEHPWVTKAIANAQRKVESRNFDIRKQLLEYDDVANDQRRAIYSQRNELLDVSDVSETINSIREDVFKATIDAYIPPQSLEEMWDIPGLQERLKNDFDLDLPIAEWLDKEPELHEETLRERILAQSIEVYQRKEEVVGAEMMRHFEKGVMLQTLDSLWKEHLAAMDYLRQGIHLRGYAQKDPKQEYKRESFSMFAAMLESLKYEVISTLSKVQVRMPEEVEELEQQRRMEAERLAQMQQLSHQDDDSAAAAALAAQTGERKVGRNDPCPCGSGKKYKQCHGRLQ
SMILES,Percent Effect [1] [%],Percent Effect [2] [%],Percent Effect [3] [%],Percent Effect [4] [%],Percent Effect [5] [%],Percent Effect [6] [%],Percent Effect [7] [%],Percent Effect [8] [%],Percent Effect [9] [%],Percent Effect [10] [%],Percent Effect [11] [%]
O=C(NCC(O)c1ccccc1Cl)c1cccc(-n2cnnn2)c1 (configuration not stated),-1.49,11,-3.34,14.3,1.18,1.36,14.2,24.8,3.23,7.5,98.6
Cc1nc2ccccc2nc1CN(C)CC1CCCN1c1cccnn1 (configuration not stated),-5.25,5.2,0.00702,-11.8,3.23,1.47,5.58,21.9,10.5,2.35,-19.8
CCCc1nc(NCCCO)c2c(n1)c(C)nn2CC,-3.3,6.67,9.08,11.8,-1.38,-9.33,14.2,12.4,8.47,12.8,-10.1
CC(NC(=O)NCCNc1ncccn1)c1cccs1 (configuration not stated),-2.16,31.2,32.1,6.3,7.12,-2.49,4.9,12.3,8.74,24.4,-9.75
CSCCC1c2nc[nH]c2CCN1Cc1ccnc2ccccc12 (configuration not stated),-3.26,10.7,-26.6,14.2,4.38,5.73,25.5,10.9,9.29,6.17,-4.91
CNC(=O)C(C)(C)NC(=O)c1cc(OCC2CCC2)cc(C(=O)OC)c1,-0.888,11,28.1,-1.12,2.35,15.9,12.6,31.3,6.45,15,-3.04
CNC(=O)[C@H]1CO[C@H]2CCN(Cc3ccc4ccccc4n3)C[C@H]2C1,-4.79,8.11,7.95,-3.25,-3.62,9.87,18.8,-14.1,2.16,15.4,1.01
COc1cc(C)nc(N2CCN(C(=O)CCc3nccs3)CC2)n1,-6.4,0,2.65,3.42,-5.6,-3.33,14.5,30.1,-2.65,2.44,-4.19
CN(Cc1nccs1)c1nc(-c2ccccn2)nc2c1CCNCC2,-3.65,-1.39,-0.513,-2.23,4.57,-2.21,8.95,11.4,10.5,12.8,-1.22
CCc1nnc2n1CCN(C(=O)c1ccc(-c3ccco3)nc1C)C2,-6.22,17.7,-3.04,13.8,5.57,-2.28,12.5,2.35,10.3,16.5,-9.52
O=C(NC1(c2cccc(F)c2)CCOCC1)c1ccccn1,-5.05,2.6,-0.416,0.357,-4.03,2.76,0.499,14.4,-6.45,-6.17,2.74
CC(=O)N1CCC2(CC1)COCCN2Cc1ccc(F)cc1,-4.99,8.11,4.11,-8.39,-4.2,-0.955,18.1,-2.37,-1.08,7.69,-1.77
Nc1cc2c(nn1)CCN(C(=O)c1cccc3c1OCCO3)C2,0.377,2.6,-2.26,6.77,8.24,0.356,4.05,10.7,5.83,12.2,-10.5
O=C(Cn1c(=O)n(Cc2ccco2)c2ncccc21)NC1CCCCC1,-8.09,14.9,-4.42,11.5,8.5,-4.41,18.6,3.85,6.45,14.3,53
O=C(C1CCCCN1Cc1nc(-c2ccco2)no1)N1CCCC1 (configuration not stated),-8.23,-2.7,7.91,4.5,-5.11,-1.66,2.33,6.46,0,3.66,5.11
O=C(Nc1nc2c(s1)CN(S(=O)(=O)C1CC1)CC2)c1c(F)cccc1F,-3.34,0,17.1,-7.6,-4.11,2.27,9.41,30.1,3.23,7.5,-4.6
COc1ccccc1CC(=O)N1CCC(NCc2c[nH]nc2C)CC1,-1.53,13.5,-1.94,-8.2,-1.02,0.924,3.95,2.04,7.92,23.2,-6.91
NC(=O)COc1ccc(CNCc2ccc(F)cc2F)cc1,-2.69,6.94,-4.07,9.21,3.01,24.7,8.42,-28.4,9.47,12.8,-5.67
CCOc1ccc(-c2ccnc(CC)n2)cc1C(=O)O,0.91,10.8,-5.65,16.4,2.9,-0.476,20,-11.8,8.99,-2.44,-1.49
CC1CCCN(Cc2c(C3CCOCC3)[nH]c3ncccc23)C1 (configuration not stated),-2.15,25.7,4.08,-6.47,0.198,-6.26,14.3,11,2.15,11.7,-12
CCc1ncc(C(=O)NCCNC(=O)Cc2ccc(F)cc2)s1,-1.95,8,-16.6,11.1,5.55,16.7,11.3,-8.05,7.1,16.1,-3.11
CN(C)C(=O)COCc1cncc2c1CCN(Cc1cnn(C)c1)C2,-4.54,10.4,1.37,20,0.0983,-6.9,11.8,10.6,3.23,8.64,-2.53

# From ChEMBL document CHEMBL3988442, “University of Dundee, Small-Polar-MMV Screening Library” (2021)
